The values that follow come from PubChem BioAssay (EPA / NIEHS).

Broadly, the AC50 is the midpoint of the concentration-response curve, whichever way the signal moves.

Values joined by “and” are separate entries in the source; they are usually repeats but may differ in a detail not shown here. Identical values can stand only once. More than one record can exist for a structure, and the calls need not agree. Active and inactive are the calls of the source. How the source made its calls: active means hit-call score of the fitted dose curve at least 0.9, where 1 is the maximum; inactive means score below 0.9.

The experiment in a line: CCTE_Shafer_MEA_dev_firing_rate_mean: CCTE's Neural Network Formation Assay for Mean Firing Rate, Shafer Lab (AID 2284031).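 On AC50: curve fitted for loss of firing so AC50 reflects decreased mean firing rate.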 The procedure: CCTE_Shafer_MEA_dev assay is conducted using Axion Biosystems 48 well microelectrode array (MEA) plates and Maestro recording system. Each well of the MEA plate contains a grid of 16 microelectrodes embedded in the culture surface. Electrically active cells, such as neurons, can be cultured over the electrodes, and electrical activity in these cells can be recorded extracellularly. The spontaneous firing of neurons is captured from each electrode on a microsecond timescale providing both temporally and spatially precise data. […] The CCTE_Shafer_MEA_dev assay uses primary cultures of rat cortical neurons. Recordings are made on days post-plating 5, 7, 9 and 12. As these cultures mature over time, neural networks develop functional activity and form cohesive networks in which electrical activity can be highly coordinated. CCTE_Shafer_MEA_dev_firing_rate_mean is 1 of 19 assay components of the CCTE_Shafer_MEA_dev assay. It measures the frequency of spikes (action potential firings) as the total number of spikes divided by the length of the recording in a microelectrode array (MEA) using Axion Biosystems Maestro 768 channel amplifier with the AxIS adaptive spike detector. The firing rate is averaged across the active electrodes to report a well-mean value. To collapse across multiple recordings made on days post-plating 5, 7, 9 and 12, the trapezoidal area-under-the-curve of the component is calculated.Data from the assay component CCTE_Shafer_MEA_dev_firing_rate_mean was analyzed into 1 assay endpoint. This assay endpoint, CCTE_Shafer_MEA_dev_firing_rate_mean, was analyzed in the negative analysis fitting direction relative to DMSO as the negative control and baseline of activity. Using a type of functional reporter, gain or loss-of-signal activity can be used to understand electrical activity.
On the day prior to culture, each well was coated thoroughly with 150 uL of 0.05% polyethyleneimine (PEI, Sigma Cat P3143) in 50 mM HEPES (Sigma Cat H7523) at a pH of 8. The plate was incubated at 37C for one hour. PEI was rinsed out with 500 uL of sterile water three times. Plates were stored at 4C until the day of culture. This culture was plated at a seeding density of 1.5 x 10^5 cells/well on a 48-well MEA plate, prepared as described above. Cells were administered via a 25 uL media/laminin ([…]; Sigma Cat L2020-1MG) drop directly onto the microelectrode array, as adding the cells with the laminin results in better attachment than pre-coating with laminin. After 2 hours, an additional 475 uL of cortical media was added and the cells returned to the incubator. Exposure starts at day 0 of plating and is continued over twelve days of network development until the experiment is terminated. Cells are fed with fresh medium on DIV 5 and 9, following the recordings on those days. The entire volume of media in the well is exchanged and any vehicle or compound treatment is renewed. Complete details are found in OP-NHEERL/ISTD/SBB/TJS/2015-03-r0 (available on request, email shafer.tim@epa.gov). Measurement of the electrical activity is non-invasive, and recordings can be made from the same plate over multiple different days of the culture. In cortical neurons, this allows for the measurement of extracellular action potentials over the period during which networks form in the MEA plate.
Regarding `CO/C=C(/C(=O)OC)c1ccccc1COc1cccc(C(F)(F)F)n1`, the AC50 was 272 nM (active) and 453 nM (active).

In the case of `O=C(O)C(F)(F)C(F)(F)C(F)(F)C(F)(F)C(F)(F)C(F)(F)C(F)(F)C(F)(F)F`, the outcome was inactive.

Turning to `ClC(Cl)=C(c1ccc(Cl)cc1)c1ccc(Cl)cc1`, the AC50 is 4.06 µM (active).

As for `CCOP(=S)(OCC)SCSC(C)(C)C`, the result was inactive and the AC50 was 23.4 µM (active).

Turning to `ClC1=C(Cl)[C@]2(Cl)[C@@H]3[C@@H](Cl)[C@H]4O[C@H]4[C@@H]3C1(Cl)C2(Cl)Cl`, the call was inactive.

`O=S(=O)(O)C(F)(F)C(F)(F)C(F)(F)C(F)(F)C(F)(F)C(F)(F)F`: the call was inactive.

For the compound `ClC1=C(Cl)[C@]2(Cl)[C@@H]3[C@H]4C[C@H]([C@@H]5O[C@H]45)[C@@H]3[C@@]1(Cl)C2(Cl)Cl`, the call was inactive.

`C=CC(N)=O`: the compound was classed as inactive.

`Oc1ccc(C(c2ccc(O)cc2)(C(F)(F)F)C(F)(F)F)cc1`: the result was inactive.

Turning to `NS(=O)(=O)C(F)(F)C(F)(F)C(F)(F)C(F)(F)C(F)(F)C(F)(F)C(F)(F)C(F)(F)F`, the outcome was inactive.

Regarding `c1cc2ccc3cccc4ccc(c1)c2c34`, the compound was classed as inactive.

Consider `CCC(C)(c1ccc(O)cc1)c1ccc(O)cc1`, for which the compound was classed as inactive.

Turning to `ClC1=C(Cl)[C@]2(Cl)[C@@H]3[C@@H]4C[C@@H]([C@H]5O[C@@H]45)[C@@H]3[C@@]1(Cl)C2(Cl)Cl`, the AC50 is 8.23 µM (active).

As for `Clc1ccc(C(c2ccccc2Cl)C(Cl)(Cl)Cl)cc1` (stereo not drawn), the AC50 was 2.03 µM (active).

For the compound `O=S(=O)(O)C(F)(F)C(F)(F)C(F)(F)C(F)(F)F`, the compound was classed as inactive.

Take `O=C(O)C(F)(F)C(F)(F)C(F)(F)C(F)(F)C(F)(F)F`: the compound was called inactive.

Turning to `COc1ccc(O)c(C(C)(C)C)c1`, the outcome was inactive.
